Assay results: the OligoGym collection

Biological target: P2RX3
Assay: pooled miR-30 sensor sort-seq; sequence = guide strand
Details: shRNA
Also: reference of the scale not given here.

Sequence | sensor-assay potency score (higher = more potent)
TTTCTCAGAAACGCTGTCGAGC | -0.254
TTCACAACCACCGACTTGGTGG | -0.566
TACCTGGTAAGCCTTCTCGTGC | -1.6
TCAGTAACAATCATCTTGGTGA | 0.681
TTCAGTAACAATCATCTTGGTG | -0.0732
TTGAACTTGCCAGCATTCCCGT | -1.02

Biological target: P2RY12
Assay: as above
Details: shRNA

Sequence | sensor-assay potency score (higher = more potent)
TTCACATTCTTGTCTCTCGGCT | -0.666
TAAAGTTTGATTTACTCCGGAT | -0.511
TTATTAACTTAGTTGCTTCTTC | 0.717
TTAACCACAGAGTGCTCTCTTT | -0.668
TTTCATGCCAGACTAGACCGAA | -0.342
TTCTTGTCTCTCGGCTGCCTGT | -1.33
TTGACGTTCACCTTTTTCCTGG | 0.386
ATTTGGGTCACCACCATCCTGT | -0.843
TTATTATTAACTTAGTTGCTTC | -0.642
TAATATTTTTACTTAGCGCTTT | 0.117
TAATTTACTATTTCATGCCAGA | -0.703
TTAACTTAGTTGCTTCTTCGTC | -0.236

Biological target: P2RY4
Assay: as above
Details: shRNA

Sequence | sensor-assay potency score (higher = more potent)
TTGACAATGTTCAGTACTCGGC | -0.264
TTGAAATCCTCATCAAACCAAC | -1.03
TAGGAGTAGAGCAGCTACTGTC | -0.823
TAGAGCACAGGATCCAGGCAGC | -0.928
AAGACGACTGTGCAGAGCCTGG | -1.35
AGTAGAGCAGCTACTGTCCTGG | -1.37
TGAACTTGAAATCCTCATCAAA | -1.05
TAGCGGTGCACGCTGATGCAGG | -1.24
ATAGCAAACAAGAGTGACCAGG | -0.888
TAGAGCAGCTACTGTCCTGGGG | 0.0671
TAGCAAACAAGAGTGACCAGGC | 0.861
TTCCAATAGAAAAGAAAGCGGA | -0.289

Biological target: P2RY6
Assay: as above
Details: shRNA

Sequence | sensor-assay potency score (higher = more potent)
TAGCGCTGGAAGCTGATGCAGG | -0.775
TTGGCATAGAAGAGGAAGCGGA | -1
TTGGGCATAGTTGTAGATGAGC | -1.06
TTTCTGTAGGAGCTCATGTGGT | -1.02
TTGGTGAGCTTCTGGGTCCTGT | -0.191
TTTTGTGAGCACCTTAATGTGG | -0.636
TTTAGGGTGTACACGGCCGTGC | -0.557
AGTTGCTTGAAGTTCTCGCGGT | -0.308
TTCTCGCGGTAGACACAGGTGG | -0.894
TCGCGGTAGACACAGGTGGTGG | -1.81
